How the values were obtained:
Assay in all cases: log2 ratio of Biotin-Ahx-Ub-VS probe labelling (fragment/DMSO); higher = less target engagement (more negative = stronger competition), active = hit call of the paper (q ≤ 0.05, log2 ratio ≤ -1)
Details in all cases: compound concentration: 200 uM; treatment time: 3 h
USP42 = biological target: T1, USP42 (UniProt Q9H9J4)
T1 sequence (whole entry): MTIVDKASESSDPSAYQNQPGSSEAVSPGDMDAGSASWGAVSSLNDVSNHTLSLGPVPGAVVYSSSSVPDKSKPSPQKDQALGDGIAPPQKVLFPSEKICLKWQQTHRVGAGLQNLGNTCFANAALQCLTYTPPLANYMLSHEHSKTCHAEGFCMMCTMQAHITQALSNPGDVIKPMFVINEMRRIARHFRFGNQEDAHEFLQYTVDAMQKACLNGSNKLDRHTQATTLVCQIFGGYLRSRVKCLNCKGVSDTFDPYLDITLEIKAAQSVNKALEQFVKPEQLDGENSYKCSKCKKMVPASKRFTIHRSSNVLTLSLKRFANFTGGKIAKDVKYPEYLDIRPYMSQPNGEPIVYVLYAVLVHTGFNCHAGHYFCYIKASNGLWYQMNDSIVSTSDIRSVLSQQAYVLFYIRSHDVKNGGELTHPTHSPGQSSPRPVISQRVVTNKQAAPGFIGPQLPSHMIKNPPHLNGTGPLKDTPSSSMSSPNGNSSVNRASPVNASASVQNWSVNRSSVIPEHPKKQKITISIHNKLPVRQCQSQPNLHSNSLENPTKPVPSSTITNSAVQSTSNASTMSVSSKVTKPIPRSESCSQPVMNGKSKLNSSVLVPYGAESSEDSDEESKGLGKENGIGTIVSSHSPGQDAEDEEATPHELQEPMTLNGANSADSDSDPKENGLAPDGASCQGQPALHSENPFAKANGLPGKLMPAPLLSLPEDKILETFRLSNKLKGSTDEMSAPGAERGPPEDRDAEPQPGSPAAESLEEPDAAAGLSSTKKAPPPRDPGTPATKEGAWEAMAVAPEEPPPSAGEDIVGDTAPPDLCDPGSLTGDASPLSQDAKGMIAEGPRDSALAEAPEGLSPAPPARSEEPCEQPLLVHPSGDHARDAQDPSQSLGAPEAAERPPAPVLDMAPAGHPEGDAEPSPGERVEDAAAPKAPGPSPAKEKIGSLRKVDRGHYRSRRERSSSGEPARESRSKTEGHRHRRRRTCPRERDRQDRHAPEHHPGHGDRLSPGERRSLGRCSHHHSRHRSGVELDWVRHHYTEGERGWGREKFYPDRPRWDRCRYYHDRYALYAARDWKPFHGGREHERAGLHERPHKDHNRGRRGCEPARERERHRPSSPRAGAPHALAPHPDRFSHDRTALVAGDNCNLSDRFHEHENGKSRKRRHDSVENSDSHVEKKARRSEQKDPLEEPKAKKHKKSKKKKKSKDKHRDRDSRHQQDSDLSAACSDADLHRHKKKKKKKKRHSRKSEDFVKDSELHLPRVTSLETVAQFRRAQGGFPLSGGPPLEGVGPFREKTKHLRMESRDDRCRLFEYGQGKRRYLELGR
Method in brief: (§1)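 HEK293T lysate, 495 µg per sample in Tris/CHAPS/IGEPAL buffer with protease inhibitors, was treated in triplicate with fragment at 200 µM or vehicle for 3 h and then with Biotin-Ahx-Ub-VS at 0.5 µM final for 1 h. Labelled DUBs were NeutrAvidin-enriched, digested with LysC and trypsin, and run by diaPASEF LC-MS/MS. Spectronaut label-free quantities were global-median-normalised, and values are average log2 fragment/vehicle ratios by unpaired t-test on proteins with ≥2 unique peptides.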

USP46 = USP46 (UniProt P62068)
Method in brief: as §1

USP47 = biological target: T2, USP47 (UniProt Q96K76)
T2 sequence (whole entry): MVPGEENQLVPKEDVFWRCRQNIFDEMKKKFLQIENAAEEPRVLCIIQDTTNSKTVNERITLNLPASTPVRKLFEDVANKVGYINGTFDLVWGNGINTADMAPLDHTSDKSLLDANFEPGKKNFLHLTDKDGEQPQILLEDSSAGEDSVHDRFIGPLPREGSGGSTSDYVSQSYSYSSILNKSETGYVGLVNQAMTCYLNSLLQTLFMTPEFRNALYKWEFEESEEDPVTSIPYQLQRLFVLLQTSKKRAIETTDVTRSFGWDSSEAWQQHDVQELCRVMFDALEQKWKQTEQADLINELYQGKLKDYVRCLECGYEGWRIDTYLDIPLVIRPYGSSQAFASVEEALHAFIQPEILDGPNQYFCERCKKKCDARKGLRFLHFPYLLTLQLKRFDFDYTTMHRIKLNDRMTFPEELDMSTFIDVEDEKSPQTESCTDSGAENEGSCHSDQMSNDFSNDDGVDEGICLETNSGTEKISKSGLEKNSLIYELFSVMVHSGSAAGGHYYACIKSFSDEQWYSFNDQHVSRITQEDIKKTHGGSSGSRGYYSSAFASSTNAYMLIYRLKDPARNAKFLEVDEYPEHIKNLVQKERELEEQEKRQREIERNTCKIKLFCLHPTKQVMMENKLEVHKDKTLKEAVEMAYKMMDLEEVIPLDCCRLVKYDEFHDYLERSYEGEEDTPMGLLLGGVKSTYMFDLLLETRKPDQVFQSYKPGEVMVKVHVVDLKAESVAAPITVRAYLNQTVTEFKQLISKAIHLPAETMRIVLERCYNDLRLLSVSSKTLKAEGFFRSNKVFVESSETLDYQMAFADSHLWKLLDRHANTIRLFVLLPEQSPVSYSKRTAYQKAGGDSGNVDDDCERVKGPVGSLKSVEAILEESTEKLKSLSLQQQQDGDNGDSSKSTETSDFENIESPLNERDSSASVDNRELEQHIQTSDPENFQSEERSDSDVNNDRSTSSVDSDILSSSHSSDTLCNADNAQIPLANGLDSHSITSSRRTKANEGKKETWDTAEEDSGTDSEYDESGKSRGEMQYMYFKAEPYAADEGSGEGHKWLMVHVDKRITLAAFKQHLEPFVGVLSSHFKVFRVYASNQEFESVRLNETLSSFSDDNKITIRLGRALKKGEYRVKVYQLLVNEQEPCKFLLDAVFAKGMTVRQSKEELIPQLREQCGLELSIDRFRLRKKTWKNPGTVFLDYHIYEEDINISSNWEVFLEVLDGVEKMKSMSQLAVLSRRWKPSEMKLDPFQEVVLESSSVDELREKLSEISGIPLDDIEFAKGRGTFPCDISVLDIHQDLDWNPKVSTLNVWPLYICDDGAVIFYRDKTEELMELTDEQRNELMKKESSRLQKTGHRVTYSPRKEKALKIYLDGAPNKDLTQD
Method in brief: as §1

USP48 = biological target: T3, USP48 (UniProt Q86UV5)
T3 sequence (whole entry): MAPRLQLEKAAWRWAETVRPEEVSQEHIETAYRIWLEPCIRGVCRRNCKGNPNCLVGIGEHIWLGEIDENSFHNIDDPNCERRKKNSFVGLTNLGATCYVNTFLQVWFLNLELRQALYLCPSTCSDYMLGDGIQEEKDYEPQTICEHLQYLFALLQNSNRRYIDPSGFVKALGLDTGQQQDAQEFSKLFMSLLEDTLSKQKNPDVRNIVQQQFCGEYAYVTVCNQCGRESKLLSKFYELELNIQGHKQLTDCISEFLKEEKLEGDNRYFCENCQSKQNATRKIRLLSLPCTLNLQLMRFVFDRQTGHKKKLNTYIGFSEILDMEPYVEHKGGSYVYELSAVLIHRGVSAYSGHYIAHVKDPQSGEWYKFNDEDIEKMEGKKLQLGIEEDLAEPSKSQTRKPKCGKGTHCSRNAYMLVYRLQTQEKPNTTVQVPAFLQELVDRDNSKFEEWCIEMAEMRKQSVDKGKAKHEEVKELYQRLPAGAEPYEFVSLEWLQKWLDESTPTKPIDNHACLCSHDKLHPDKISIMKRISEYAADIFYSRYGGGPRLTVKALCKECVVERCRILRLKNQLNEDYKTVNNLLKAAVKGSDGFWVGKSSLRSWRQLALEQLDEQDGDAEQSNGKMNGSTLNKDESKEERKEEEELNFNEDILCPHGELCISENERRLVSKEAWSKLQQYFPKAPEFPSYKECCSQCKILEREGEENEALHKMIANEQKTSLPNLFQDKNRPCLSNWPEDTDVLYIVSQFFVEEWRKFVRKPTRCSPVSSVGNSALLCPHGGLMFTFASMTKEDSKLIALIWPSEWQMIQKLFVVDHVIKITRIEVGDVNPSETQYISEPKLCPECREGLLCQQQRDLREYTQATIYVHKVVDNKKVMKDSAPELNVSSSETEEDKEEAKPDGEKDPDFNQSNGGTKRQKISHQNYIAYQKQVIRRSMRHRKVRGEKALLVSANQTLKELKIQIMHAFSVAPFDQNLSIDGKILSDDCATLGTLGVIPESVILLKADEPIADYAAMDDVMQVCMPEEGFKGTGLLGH
Method in brief: as §1

USP5 = biological target: T4, USP5 (UniProt P45974)
T4 sequence (whole entry): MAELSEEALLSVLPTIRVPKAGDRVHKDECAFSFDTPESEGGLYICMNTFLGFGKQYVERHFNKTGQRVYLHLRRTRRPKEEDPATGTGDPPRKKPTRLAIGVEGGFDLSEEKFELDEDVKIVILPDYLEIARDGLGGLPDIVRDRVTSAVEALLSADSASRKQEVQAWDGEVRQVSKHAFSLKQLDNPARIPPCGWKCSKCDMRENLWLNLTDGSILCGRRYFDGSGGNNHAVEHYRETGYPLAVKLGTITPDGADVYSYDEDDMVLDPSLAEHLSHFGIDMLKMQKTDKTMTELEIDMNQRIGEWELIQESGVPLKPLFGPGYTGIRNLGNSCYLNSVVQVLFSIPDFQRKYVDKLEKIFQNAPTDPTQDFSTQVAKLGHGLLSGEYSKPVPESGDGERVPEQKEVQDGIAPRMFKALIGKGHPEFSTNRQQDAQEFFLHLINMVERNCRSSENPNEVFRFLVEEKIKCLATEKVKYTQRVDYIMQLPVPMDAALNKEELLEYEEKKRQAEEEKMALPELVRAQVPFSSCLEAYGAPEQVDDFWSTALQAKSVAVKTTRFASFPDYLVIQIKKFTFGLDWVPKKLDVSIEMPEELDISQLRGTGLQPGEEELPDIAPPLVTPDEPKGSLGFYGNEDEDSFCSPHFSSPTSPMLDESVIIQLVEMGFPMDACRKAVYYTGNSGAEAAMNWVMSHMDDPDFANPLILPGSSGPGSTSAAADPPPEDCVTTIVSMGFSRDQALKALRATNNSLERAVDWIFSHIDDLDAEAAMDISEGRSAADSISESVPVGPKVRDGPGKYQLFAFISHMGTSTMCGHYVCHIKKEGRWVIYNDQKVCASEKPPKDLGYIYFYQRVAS
Method in brief: as §1

USP54 = USP54 (UniProt Q70EL1)
Method in brief: as §1

USP7 = USP7 (UniProt Q93009)
Method in brief: as §1

USP8 = biological target: T5, USP8 (UniProt P40818)
T5 sequence (whole entry): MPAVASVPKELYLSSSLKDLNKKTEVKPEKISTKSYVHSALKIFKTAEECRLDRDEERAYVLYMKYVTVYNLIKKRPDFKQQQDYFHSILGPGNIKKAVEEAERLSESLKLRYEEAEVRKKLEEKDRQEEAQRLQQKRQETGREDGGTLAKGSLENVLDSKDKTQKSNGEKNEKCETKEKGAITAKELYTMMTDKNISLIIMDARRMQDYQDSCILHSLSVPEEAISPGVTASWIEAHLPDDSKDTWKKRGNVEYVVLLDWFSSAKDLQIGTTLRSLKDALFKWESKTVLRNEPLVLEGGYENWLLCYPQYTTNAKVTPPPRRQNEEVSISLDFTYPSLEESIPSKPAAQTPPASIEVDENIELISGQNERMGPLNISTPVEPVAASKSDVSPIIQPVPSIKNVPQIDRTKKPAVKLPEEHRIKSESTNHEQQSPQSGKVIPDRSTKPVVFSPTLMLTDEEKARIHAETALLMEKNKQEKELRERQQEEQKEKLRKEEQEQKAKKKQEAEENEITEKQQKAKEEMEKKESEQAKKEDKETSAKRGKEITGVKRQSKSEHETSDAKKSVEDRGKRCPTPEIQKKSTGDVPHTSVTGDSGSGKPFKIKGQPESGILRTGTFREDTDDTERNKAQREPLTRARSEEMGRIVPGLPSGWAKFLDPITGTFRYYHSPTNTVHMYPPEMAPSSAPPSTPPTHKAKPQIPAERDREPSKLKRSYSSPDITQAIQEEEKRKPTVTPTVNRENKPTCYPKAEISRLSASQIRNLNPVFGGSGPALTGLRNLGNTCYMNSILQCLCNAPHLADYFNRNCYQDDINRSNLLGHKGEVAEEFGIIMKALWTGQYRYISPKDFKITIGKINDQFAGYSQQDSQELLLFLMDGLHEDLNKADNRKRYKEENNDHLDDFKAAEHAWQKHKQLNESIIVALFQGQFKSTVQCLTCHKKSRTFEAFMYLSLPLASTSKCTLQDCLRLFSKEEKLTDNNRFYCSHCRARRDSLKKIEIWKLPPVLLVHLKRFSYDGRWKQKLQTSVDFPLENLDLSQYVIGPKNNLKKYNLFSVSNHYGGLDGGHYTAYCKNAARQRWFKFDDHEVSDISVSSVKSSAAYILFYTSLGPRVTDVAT
Method in brief: as §1

USP9X = USP9X (UniProt Q93008)
Method in brief: as §1

UniProt O00487 = biological target: UniProt O00487
Method in brief: as §1

Measured: log2 ratio of Biotin-Ahx-Ub-VS probe labelling

Sequence of USP9X (Q93008 whole entry): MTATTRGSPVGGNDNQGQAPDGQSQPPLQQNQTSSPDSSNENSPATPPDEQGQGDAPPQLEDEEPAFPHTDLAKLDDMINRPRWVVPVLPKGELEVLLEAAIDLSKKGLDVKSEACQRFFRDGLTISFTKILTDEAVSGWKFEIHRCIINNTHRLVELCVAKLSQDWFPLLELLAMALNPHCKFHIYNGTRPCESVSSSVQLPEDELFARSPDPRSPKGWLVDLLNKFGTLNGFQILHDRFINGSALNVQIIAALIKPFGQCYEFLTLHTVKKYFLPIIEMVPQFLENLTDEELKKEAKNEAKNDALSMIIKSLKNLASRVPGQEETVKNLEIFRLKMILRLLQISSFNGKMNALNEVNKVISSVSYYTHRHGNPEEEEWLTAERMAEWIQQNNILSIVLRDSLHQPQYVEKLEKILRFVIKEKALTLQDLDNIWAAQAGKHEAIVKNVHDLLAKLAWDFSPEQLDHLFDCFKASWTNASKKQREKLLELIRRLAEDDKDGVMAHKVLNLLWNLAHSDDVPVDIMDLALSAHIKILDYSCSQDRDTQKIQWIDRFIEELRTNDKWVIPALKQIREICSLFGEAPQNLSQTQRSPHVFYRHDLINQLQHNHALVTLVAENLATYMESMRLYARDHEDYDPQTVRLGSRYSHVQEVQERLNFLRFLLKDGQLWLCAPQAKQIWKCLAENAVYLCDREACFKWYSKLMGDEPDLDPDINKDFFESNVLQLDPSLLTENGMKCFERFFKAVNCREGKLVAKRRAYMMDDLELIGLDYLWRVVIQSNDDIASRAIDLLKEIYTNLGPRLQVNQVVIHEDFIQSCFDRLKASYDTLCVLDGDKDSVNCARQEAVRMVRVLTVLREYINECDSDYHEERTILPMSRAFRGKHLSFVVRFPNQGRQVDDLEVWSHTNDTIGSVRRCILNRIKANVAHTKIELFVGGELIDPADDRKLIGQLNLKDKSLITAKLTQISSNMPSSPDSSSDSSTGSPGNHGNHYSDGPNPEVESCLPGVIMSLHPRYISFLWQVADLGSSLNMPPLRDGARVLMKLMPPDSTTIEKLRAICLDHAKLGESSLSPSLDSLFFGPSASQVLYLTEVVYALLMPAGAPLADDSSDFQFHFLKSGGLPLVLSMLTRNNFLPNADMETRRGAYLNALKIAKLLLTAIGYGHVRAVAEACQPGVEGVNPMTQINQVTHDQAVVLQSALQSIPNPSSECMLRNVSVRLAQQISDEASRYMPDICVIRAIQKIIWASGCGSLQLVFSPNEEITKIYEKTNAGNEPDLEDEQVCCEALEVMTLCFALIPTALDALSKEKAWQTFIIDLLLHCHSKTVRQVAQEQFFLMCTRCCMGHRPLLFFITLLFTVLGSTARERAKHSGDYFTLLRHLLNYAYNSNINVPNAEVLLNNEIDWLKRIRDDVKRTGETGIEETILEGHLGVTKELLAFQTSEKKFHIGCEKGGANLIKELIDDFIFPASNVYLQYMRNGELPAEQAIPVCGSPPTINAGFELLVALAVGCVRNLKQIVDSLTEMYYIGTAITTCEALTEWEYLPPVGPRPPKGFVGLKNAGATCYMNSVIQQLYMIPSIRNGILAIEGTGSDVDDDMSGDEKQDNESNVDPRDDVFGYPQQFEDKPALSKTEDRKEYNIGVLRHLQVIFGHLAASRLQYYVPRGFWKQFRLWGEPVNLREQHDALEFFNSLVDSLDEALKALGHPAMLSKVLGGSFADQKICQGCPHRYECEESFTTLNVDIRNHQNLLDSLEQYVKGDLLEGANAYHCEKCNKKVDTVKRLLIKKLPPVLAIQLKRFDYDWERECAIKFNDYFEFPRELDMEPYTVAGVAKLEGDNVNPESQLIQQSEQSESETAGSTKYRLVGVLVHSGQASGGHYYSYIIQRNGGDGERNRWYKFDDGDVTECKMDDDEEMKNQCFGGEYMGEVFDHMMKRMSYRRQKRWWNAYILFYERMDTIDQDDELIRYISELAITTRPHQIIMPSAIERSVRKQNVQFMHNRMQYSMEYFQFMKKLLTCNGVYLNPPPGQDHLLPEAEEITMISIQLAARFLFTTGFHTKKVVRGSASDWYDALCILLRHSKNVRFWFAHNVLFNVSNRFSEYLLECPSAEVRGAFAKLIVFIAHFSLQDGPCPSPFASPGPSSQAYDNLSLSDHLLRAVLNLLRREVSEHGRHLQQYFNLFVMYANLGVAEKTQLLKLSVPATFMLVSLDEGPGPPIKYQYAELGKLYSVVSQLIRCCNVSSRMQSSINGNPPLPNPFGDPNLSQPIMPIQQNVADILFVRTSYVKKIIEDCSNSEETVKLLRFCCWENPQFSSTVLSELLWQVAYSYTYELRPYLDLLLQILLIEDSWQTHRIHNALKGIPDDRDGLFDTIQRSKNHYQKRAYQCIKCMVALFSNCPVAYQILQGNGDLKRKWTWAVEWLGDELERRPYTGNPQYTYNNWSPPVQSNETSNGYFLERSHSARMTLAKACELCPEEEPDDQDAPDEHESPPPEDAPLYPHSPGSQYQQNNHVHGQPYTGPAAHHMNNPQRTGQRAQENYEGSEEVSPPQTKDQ
Sequence of USP46 (P62068 whole entry): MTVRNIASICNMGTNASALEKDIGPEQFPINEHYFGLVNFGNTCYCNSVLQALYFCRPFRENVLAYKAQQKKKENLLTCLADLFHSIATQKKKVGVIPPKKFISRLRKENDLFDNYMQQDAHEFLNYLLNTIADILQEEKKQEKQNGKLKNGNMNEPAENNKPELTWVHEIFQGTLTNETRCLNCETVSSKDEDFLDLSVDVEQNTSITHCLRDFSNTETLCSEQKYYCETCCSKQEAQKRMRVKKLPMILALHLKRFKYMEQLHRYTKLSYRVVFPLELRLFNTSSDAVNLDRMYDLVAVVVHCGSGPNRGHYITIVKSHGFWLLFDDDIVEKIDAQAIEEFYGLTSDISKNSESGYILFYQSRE
Sequence of USP7 (Q93009 whole entry, looked up): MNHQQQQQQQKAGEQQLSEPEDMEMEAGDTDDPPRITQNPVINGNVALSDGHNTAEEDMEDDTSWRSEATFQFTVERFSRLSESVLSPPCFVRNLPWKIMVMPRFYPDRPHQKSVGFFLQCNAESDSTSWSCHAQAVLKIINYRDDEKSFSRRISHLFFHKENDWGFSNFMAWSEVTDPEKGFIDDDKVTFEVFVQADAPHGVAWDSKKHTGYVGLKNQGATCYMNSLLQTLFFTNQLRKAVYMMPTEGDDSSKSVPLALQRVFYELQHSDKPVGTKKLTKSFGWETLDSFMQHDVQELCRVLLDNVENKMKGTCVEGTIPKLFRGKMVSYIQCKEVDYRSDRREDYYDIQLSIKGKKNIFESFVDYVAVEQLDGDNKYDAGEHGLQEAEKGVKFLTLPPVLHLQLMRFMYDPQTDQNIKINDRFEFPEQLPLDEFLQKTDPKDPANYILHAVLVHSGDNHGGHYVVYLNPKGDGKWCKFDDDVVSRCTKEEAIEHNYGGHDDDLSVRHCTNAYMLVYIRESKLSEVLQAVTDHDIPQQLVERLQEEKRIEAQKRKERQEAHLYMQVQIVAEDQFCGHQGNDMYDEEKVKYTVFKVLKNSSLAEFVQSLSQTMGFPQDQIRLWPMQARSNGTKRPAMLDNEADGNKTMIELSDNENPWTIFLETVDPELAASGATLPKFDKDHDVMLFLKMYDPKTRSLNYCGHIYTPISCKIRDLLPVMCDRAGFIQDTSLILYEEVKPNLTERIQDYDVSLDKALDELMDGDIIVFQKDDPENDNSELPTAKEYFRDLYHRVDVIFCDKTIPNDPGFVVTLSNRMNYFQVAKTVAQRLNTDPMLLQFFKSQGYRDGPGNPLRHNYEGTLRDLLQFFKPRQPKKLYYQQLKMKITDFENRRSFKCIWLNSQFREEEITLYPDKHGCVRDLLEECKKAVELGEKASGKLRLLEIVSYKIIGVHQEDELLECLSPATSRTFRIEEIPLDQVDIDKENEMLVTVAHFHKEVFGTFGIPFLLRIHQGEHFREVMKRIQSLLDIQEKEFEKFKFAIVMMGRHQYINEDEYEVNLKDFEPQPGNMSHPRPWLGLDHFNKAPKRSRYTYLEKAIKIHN
Sequence of UniProt O00487 (O00487 whole entry): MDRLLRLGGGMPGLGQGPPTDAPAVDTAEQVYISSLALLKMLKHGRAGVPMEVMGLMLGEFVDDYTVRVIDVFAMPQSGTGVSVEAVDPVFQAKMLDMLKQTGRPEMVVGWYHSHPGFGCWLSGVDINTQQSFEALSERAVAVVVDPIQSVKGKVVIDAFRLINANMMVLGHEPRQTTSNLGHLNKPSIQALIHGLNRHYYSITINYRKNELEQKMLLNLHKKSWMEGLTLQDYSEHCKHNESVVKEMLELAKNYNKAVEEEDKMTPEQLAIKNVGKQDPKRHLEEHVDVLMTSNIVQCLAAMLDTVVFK

CN(C(=O)CCl)c1nc2ccccc2s1
inactive: USP42 0.236 | USP46 -0.305 | USP47 -0.107 | USP48 -0.574 | USP5 -0.191 | USP54 -0.996 | USP7 -0.566 | USP8 -0.0186 | USP9X -0.325 | UniProt O00487 -0.00105
